Assay outcomes (PubChem)
Shown are actives, neighbours in structure and some others; about 3.6% of the full set was active somewhere.
APOBEC3A inh: inhibitors of human APOBEC3A DNA deaminase; recombinant A3A, FAM/TAMRA ssDNA deamination fluorescence; inhibition, % at 20 µM; 0.41% of 330,000 active; AID 493011;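 active means at least 40% inhibition at 20 µM here, with at most 30% in a related deaminase screen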
Target sequence (P31941 whole entry, looked up): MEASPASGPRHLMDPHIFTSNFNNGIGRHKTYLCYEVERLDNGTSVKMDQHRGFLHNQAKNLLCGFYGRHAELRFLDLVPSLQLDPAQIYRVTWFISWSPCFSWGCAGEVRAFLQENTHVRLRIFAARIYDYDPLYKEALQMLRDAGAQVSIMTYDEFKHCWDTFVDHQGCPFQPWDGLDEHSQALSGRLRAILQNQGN
APOBEC3G inh: APOBEC3G (human) deaminase inhibition; Q9HC16; recombinant A3G, ssDNA deamination FAM/TAMRA fluorescence; inhibition, % at 20 µM; 0.28% of 330,000 active; AID 493012;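 active means inhibition of at least 40% at 20 µM, with no more than 30% in the related APOBEC3A deaminase screen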
PHOSPHO1 inh: PHOSPHO1 (human) inhibition; recombinant PHOSPHO1, absorbance phosphatase assay; inhibition, % at 13.3 µM; 1.1% of 290,000 active; in the data active means inhibition above about 60%
Target sequence (Q8TCT1 whole entry, looked up): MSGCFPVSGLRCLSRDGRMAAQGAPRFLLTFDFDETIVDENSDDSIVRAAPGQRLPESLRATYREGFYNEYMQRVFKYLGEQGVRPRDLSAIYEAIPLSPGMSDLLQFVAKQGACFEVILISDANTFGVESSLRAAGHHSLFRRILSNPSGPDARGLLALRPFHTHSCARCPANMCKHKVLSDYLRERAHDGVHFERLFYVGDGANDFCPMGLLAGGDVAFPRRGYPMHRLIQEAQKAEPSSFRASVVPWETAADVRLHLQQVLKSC
esBAF inh: inhibitors of esBAF chromatin remodeling in mouse ES cells. Bmi1-luciferase knock-in reporter, 24 h; 100% = twice the neutral-well signal. reporter increase, % at 12.5 µM. 2% of 350,000 active. AID 602393; in the data active means activation above about 40%; inconclusive means no clear call, values can overlap the other calls;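 further: a rise in the Bmi1 reporter signal indicates esBAF inhibition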
MITF act: activators of MITF-driven TRPM1 promoter activity in SK-MEL-5 cells. activation, % at 12.5 µM. 0.75% of 300,000 active. SK-MEL-5 TRPM1-promoter luciferase, 24 h; % of positive control, neutral wells = 0;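 active means mean activation of at least 80% with every replicate also reaching 80%; inconclusive means mean reaches 80% but some replicate falls short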
Wnt act: Wnt/beta-catenin pathway activation; Wnt/beta-catenin reporter cell assay, activator, plate reader; 1.2% of 300,000 active; activation, % at 9.35 µM; in the data active means activation above about 30%, passing the limit was not always enough; inconclusive means no clear call, values can overlap the other calls
Of the large screens only hits and unclear results are named; the others gave an inactive call.

COC(=O)C[C@@H]1CC[C@@H]2[C@H](COc3ccc(NC(=O)c4cscn4)cc3C(=O)N2C)O1	none (no result: APOBEC3A inh, APOBEC3G inh, PHOSPHO1 inh, MITF act, Wnt act)
O=C(c1ccc(C(=O)N2CCOCC2)s1)N1CCOCC1	none
C[C@@H]1CCCCO[C@H](CN(C)C(=O)Nc2ccccc2)[C@H](C)CN([C@H](C)CO)C(=O)c2cc(NC(=O)Nc3ccc(F)cc3)ccc2O1	none (no result: APOBEC3A inh, APOBEC3G inh, PHOSPHO1 inh, MITF act, Wnt act)
O=C(NCC1CC1)[C@H]1[C@H](CO)[C@H]2Cn3c(ccc(-c4cccc(F)c4)c3=O)[C@H]2N1CC1CC1	none (no result: APOBEC3A inh, APOBEC3G inh, PHOSPHO1 inh, MITF act, Wnt act)
Cc1sc2nc(SCc3nc4ccccc4[nH]3)n(Cc3ccco3)c(=O)c2c1C	none
c1cncc(Nc2nc(-c3cccs3)cs2)c1	esBAF inh 69
COc1ccc(C(=O)NC2CCCc3c2cnn3-c2cccc(C)c2C)o1 (stereo not given)	PHOSPHO1 inh 64.0
Cc1cc(OCc2cc(C(=O)N(C)C3CCOC3)no2)cc(C)c1Cl (stereo not given)	esBAF inh 83.4, Wnt act 35.0
O=C(c1cccnc1)N1CC[C@@H]2[C@H]1c1cc(-c3ccc(F)cc3)ccc1N[C@@H]2CO	none (no result: APOBEC3A inh, APOBEC3G inh, PHOSPHO1 inh, MITF act, Wnt act)
CC(=O)c1sc(NC(=O)COc2ccc(Cl)cc2Cl)nc1C	esBAF inh 45.0
CCCSc1nnc(-c2c[nH]c3ccccc23)n1C	esBAF inh 43.6
Cc1cc(C)c2nc(N3CCN(C(=O)c4ccco4)CC3)sc2c1	esBAF inh 54, MITF act 91 (no result: PHOSPHO1 inh)
CCN(CC)c1ccc(NC(=O)c2cc3ccccc3o2)c(C)c1	esBAF inh 45 (no result: Wnt act)
CO[C@@H]1CN(C)C(=O)c2cc(NC(=O)Nc3cccc(F)c3)ccc2OC[C@H](C)N(C)C[C@H]1C	none (no result: APOBEC3A inh, APOBEC3G inh, PHOSPHO1 inh, MITF act, Wnt act)
COc1ccc(C(=O)NC2=NCCS2)cc1	Wnt act 35.5 (no result: PHOSPHO1 inh)
COc1cccc(N2CC(=O)N(c3cccc(OC)c3)CC2=O)c1	PHOSPHO1 inh 60.0 (no result: esBAF inh)
C[C@@H]1CN([C@@H](C)CO)C(=O)Cc2cc(NC(=O)Nc3ccc(F)cc3)ccc2O[C@H]1CN(C)S(=O)(=O)c1cn(C)cn1	none (no result: APOBEC3A inh, APOBEC3G inh, PHOSPHO1 inh, MITF act, Wnt act)
CC(=O)Nc1ccc(C(=O)N2CCCC(c3cc(C(=O)Nc4ccccc4)no3)C2)cc1 (stereo not given)	none (no result: APOBEC3A inh, APOBEC3G inh, PHOSPHO1 inh, MITF act)
CNc1ncc(C(=O)c2ccc(-c3ccccc3)cc2)s1	Wnt act 41 (no result: esBAF inh)
C[C@@H]1CN([C@@H](C)CO)C(=O)c2cc(NC(=O)Nc3cccc4ccccc34)ccc2O[C@@H]1CN(C)Cc1ccc(C(=O)Nc2ccccc2N)cc1	none (no result: APOBEC3A inh, APOBEC3G inh, PHOSPHO1 inh, MITF act, Wnt act)
COc1ccc(C2=NNC(c3cccs3)=Nc3ccc(OC)cc32)cc1	esBAF inh 64.3 (no result: Wnt act)
CN1C(C(=O)c2ccccc2)=C(N)c2ccccc2S1(=O)=O	PHOSPHO1 inh 64.2
O=C(N[C@@H](Cc1ccccc1)C(=O)NC1CCCCCC1)c1ccco1	esBAF inh 45.4, MITF act inconclusive (no result: Wnt act)
C=CCn1c(SCC(=O)NC2CCCCC2)nc2ccccc2c1=O	none
Cc1cnc(NC(=O)C2CCC(C(C)(C)C)CC2)s1 (stereo not given)	none
N#Cc1sc(NCc2ccccc2)nc1Cl	PHOSPHO1 inh 62 (no result: esBAF inh)
C[C@H]1CN([C@@H](C)CO)C(=O)c2cc(C#Cc3ccc(F)cc3)cnc2O[C@@H]1CN(C)C	none (no result: APOBEC3A inh, APOBEC3G inh, PHOSPHO1 inh, MITF act, Wnt act)
O=C(CSc1ncccn1)c1ccccc1Br	PHOSPHO1 inh 61, esBAF inh 41 (no result: Wnt act)
O=C(NC1CCCCC1)c1cc(-c2ccc(F)cc2)on1	esBAF inh 59 (no result: MITF act)
CCCCC#Cc1ccc2c(c1)COc1c3ccccc3nn1-2	esBAF inh 71.3
c1coc(-c2nc3ccccc3nc2-c2ccco2)c1	none
Nc1nc(Nc2ccccc2)nc2ccccc12	Wnt act 41 (no result: MITF act)
O=C1N/C(=N/O)S/C1=C/c1cccc([N+](=O)[O-])c1	Wnt act 52.1
Cc1noc(C)c1CSc1nnc(-c2ccccc2)n1Cc1ccco1	none (no result: Wnt act)
C[C@H](CO)N1C[C@H](C)[C@H](CN(C)C(=O)CN(C)C)Oc2ncc(/C=C/c3ccccc3)cc2C1=O	none (no result: APOBEC3A inh, APOBEC3G inh, PHOSPHO1 inh, MITF act, Wnt act)
O=C(NCC[C@@H]1CC[C@H](NC(=O)C2CCCC2)[C@@H](CO)O1)Nc1ccc(Cl)cc1	none (no result: APOBEC3A inh, APOBEC3G inh, PHOSPHO1 inh, MITF act, Wnt act)
O=C(NCCc1c[nH]c2ccccc12)c1ccc(-n2cnnn2)cc1	none (no result: MITF act)
